Screening data deposited in PubChem BioAssay by several laboratories.
Hits are enriched below; roughly 2.8% of the tested compounds scored in any of these assays.
TRPM1 prom inh: inhibitors of MITF-driven TRPM1 promoter in melanoma cells; SK-MEL-5 TRPM1 promoter luciferase, 24 h; inhibition, % at 12.5 µM; actives 0.83% (n = 330,000); AID 488899;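 active means mean inhibition across replicates of 60% or more, whatever share of single replicates reaches that level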
HIF-2a block: HIF-2a inhibition. actives 0.72% (n = 360,000). 786-0 RCC cells HIF-2a reporter, luciferase luminescence, overnight. AID 624352. inhibition, % at 18.8 µM;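 active means inhibition of the luminescence signal of 40% or more relative to plate controls, in a single-dose primary screen at 18.75 µM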
Shn3 inh set2: reduces Shn3 3'UTR luciferase signal in osteoblasts | Clone20 osteoblast Shn3 3'UTR firefly luciferase, 24 h | inhibition, % at 12.5 µM | actives 0.52% (n = 360,000);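 active means mean inhibition of at least 75% with every replicate also reaching 75%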;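 further: 0% = median of neutral control wells and 100% = pilot-screen positive control compound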
PAX8 reporter: inhibitors of PAX8 transcriptional activity in RMG-I cells; RMG-I TPO-luciferase reporter, SteadyGlo, 24 h; actives 1.2% (n = 360,000); AID 652154; inhibition, % at 12.6 µM;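 active means mean replicate inhibition at least 60% with every replicate also reaching 60%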;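 further: luciferase light reporting Pax8 driven TPO promoter activity; plate controls were median of neutral control wells for no effect and mitoxantrone controls for full effect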
EBV LMP1 NFkB: inhibitors of Epstein-Barr LMP1-induced NF-kappaB reporter | LMP1-induced NF-kappaB luciferase reporter cells, luminescence | inhibition, % at 12.5 µM | actives 0.69% (n = 350,000) | AID 504558; in the data active means inhibition above about 41%;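 further: 0% = neutral control wells and 100% = reference inhibitor control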
Peg3 promoter: Peg3 promoter activity inhibition. actives 1.7% (n = 360,000). HeLa PEG-Prom luciferase reporter, luminescence, overnight. inhibition, % at 20 µM. AID 588405;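 active means inhibition of at least 50% at 20 µM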
* = called active by the depositor; . = not tested or not shown; ! = a repeat was not active.

SMILES	TRPM1 prom inh	HIF-2a block	Shn3 inh set2	PAX8 reporter	EBV LMP1 NFkB	Peg3 promoter
Cc1cccc(C(=O)Nc2cccc(C(=O)N/N=C/c3ccncc3)c2)c1	-26.4	-1.7	7.1	-16.3	2.7	2.5
CNC[C@H]1Oc2ncc(C#Cc3cccc(OC)c3)cc2C(=O)N([C@H](C)CO)C[C@H]1C	.	.	.	9.7	.	.
c1ccc(-c2nn(-c3ccccc3)[n+](-c3ccccc3)n2)cc1	62.4*	-16.1	36.9	77.0*	0.1	7.5
C[C@@H]1CCCCO[C@H](CN(C)C(=O)c2ccccc2)[C@H](C)CN([C@@H](C)CO)C(=O)c2cc(NC(=O)Nc3ccc(C(F)(F)F)cc3)ccc2O1	.	.	.	86.8*	.	.
COc1cccc(CC(=O)NNC(=O)c2ccc3c(c2)OCO3)c1	-2.2	9.7	10.1	8.3	45.3*	10.6
C[C@@H]1CN([C@H](C)CO)C(=O)c2cc(NC(=O)Nc3ccc(F)cc3)ccc2O[C@@H](C)CCCCO[C@@H]1CN(C)Cc1ccc2c(c1)OCO2	.	.	.	92.2*	.	.
COc1ccccc1NC(=O)N(C)C[C@H]1Oc2ncc(C#CCC(C)C)cc2C(=O)N([C@H](C)CO)C[C@@H]1C	.	.	.	-9.5	.	.
COc1cccc(C(=O)Nc2ccc3c(c2)C(=O)N(C)[C@H]2CC[C@@H](CC(=O)NCC4CC4)O[C@H]2CO3)c1	.	.	.	1.6	.	.
CN(C)/C=C1/N=C(c2ccccc2)OC1=O	-9.3	-58.5	-11.3	.	2.6	-31.8
CCOC(=O)N1CCN(CC(=O)Nc2ccccc2C(=O)Nc2ccccc2)CC1	18.1	8.6	-10.3	13.7	-3.3	27.4
Cc1ccc(S(=O)(=O)Nc2ccc3c(c2)C(=O)N([C@H](C)CO)C[C@H](C)[C@@H](CN(C)S(=O)(=O)c2cccs2)OCCCC[C@H](C)O3)cc1	.	.	.	77.2*	.	.
C[C@@H]1CCCCO[C@@H](CN(C)S(=O)(=O)c2ccc(Cl)cc2)[C@@H](C)CN([C@H](C)CO)C(=O)c2cc(NS(=O)(=O)c3ccc(Cl)cc3)ccc2O1	.	.	.	-32.2	.	.
C[C@@H]1CCCCO[C@@H](CN(C)S(=O)(=O)c2ccc(Cl)cc2)[C@H](C)CN([C@@H](C)CO)C(=O)c2cc(N(C)C)ccc2O1	.	.	.	79.3*	.	.
CO[C@H]1CN(C)C(=O)c2cc(NS(C)(=O)=O)ccc2OC[C@H](C)N(C(=O)c2ccc3c(c2)OCO3)C[C@H]1C	.	.	.	-18.0	.	.
O=C(C1=C[C@H](C2CC2)C[C@H](OCc2ccc(CO)cc2)O1)N1CCCCCCC1	.	.	.	-2.8	.	.
O=C(NC(NC(=S)Nc1cccc(Cl)c1)C(Cl)(Cl)Cl)OCc1ccccc1 (centres undefined)	8.8	-13.7	-13.6	.	-0.9	52.6*
Nc1c(C(=O)N2CCOCC2)sc2nc3c(cc12)CCC3	-45.0	17.6	-19.2	-80.2	-21.9	-2.7
CCOc1ccc(NC(=O)Cn2cncc2-c2ccc([N+](=O)[O-])cc2)cc1	35.8	7.3	-8.7	35.4	-16.1	80.6*
CCOC(CNCc1cc(C)c2[nH]c3ccccc3c2c1C)OCC	12.7	21.8	39.3	-3.0	8.5	74.0*
CCN(CC(=O)Nc1ccc2c(c1)OCCO2)C(=O)c1ccc([N+](=O)[O-])s1	70.7*	-20.7	-3.2	3.0	-2.4	-32.0
CN1CCN(c2ccccc2NC(=O)c2ccc([N+](=O)[O-])o2)CC1	79.0*	-0.7	13.6	.	-6.6	61.0*
C[C@H](CO)N1C[C@H](C)[C@@H](CN(C)Cc2ccc(Cl)c(Cl)c2)OCCCC[C@H](C)Oc2ccc(NS(=O)(=O)c3ccccc3)cc2C1=O	.	.	.	83.6*	.	.
CCn1c(SCC(=O)NCc2ccco2)nc2ccccc2c1=O	4.2	16.9	2.9	14.9	-0.1	-7.8
CCc1c(C)nc2cc(-c3ccc(OC)c(OC)c3)nn2c1NCC1CC1	-22.1	-83.3	92.6*	.	80.1*	-0.1
Cc1ccccc1-n1nnnc1SCC(N)=O	5.2	9.5	13.2	.	-4.4	12.3
SMILES	TRPM1 prom inh	HIF-2a block	Shn3 inh set2	PAX8 reporter	EBV LMP1 NFkB	Peg3 promoter
COc1ccc(CC(=O)Nc2ccc(S(=O)(=O)N(C)C3CCN(C)CC3)cc2)cc1	2.2	5.8	17.7	5.3	-0.4	-16.0
C[C@@H]1CCCCO[C@@H](CN(C)C(=O)C2CCCCC2)[C@@H](C)CN([C@H](C)CO)C(=O)c2cc(NS(=O)(=O)c3ccc(Cl)cc3)ccc2O1	.	.	.	-9.6	.	.
CCOC(=O)c1c(CSc2ccc(CC)cc2)oc2ccc(O)c(CN(C)C)c12	45.1	5.5	89.6*	28.8	-14.8	97.6*
CC(C)NC(=O)N[C@@H]1CC[C@H](CC(=O)NCCN2CCCC2)O[C@H]1CO	.	.	.	0.9	.	.
CC(=C\c1ccccc1)/C=C1/SC(=S)N(CCCC(=O)O)C1=O	44.1	91.2*	9.3	12.0	21.6	22.4
COc1ccc(S(=O)(=O)N(C)C[C@@H]2Oc3ncc(C#CC4(O)CCCC4)cc3C(=O)N([C@@H](C)CO)C[C@@H]2C)cc1	.	.	.	-19.8	.	.
Cc1nnc(NC(=O)CCS(=O)(=O)c2ccccc2)s1	-0.8	-12.8	-7.8	22.2	18.4	14.8
Cc1noc(C)c1NC(=O)N(C)C[C@@H]1Oc2ccc(NS(=O)(=O)c3cccs3)cc2CC(=O)N([C@H](C)CO)C[C@H]1C	.	.	.	5.2	.	.
C[C@@H]1CN([C@H](C)CO)C(=O)c2cc(NS(=O)(=O)c3ccc(Cl)cc3)ccc2O[C@@H](C)CCCCO[C@@H]1CN(C)CC1CCCCC1	.	.	.	77.9*	.	.
CCOc1ccc(-c2cc(C(=O)NCCCn3ccnc3)c3ccccc3n2)cc1	-57.1	-150.9	-15.9	-30.2	-8.1	-56.6
C[C@@H]1CN([C@@H](C)CO)S(=O)(=O)c2ccc(-c3ccccc3F)cc2O[C@H]1CN(C)C	.	.	.	-4.4	.	.
O=C1O[C@H](c2ccccc2)[C@H](c2ccccc2)N2[C@H]1[C@@H](C(=O)N1CCCCCCC1)[C@]1(C(=O)Nc3ccccc31)[C@H]2c1ccccc1OCCO	.	.	.	78.6*	.	.
C[C@@H]1CN([C@H](C)CO)C(=O)c2cc(NC(=O)Nc3ccc(C(F)(F)F)cc3)ccc2O[C@@H](C)CCCCO[C@H]1CN(C)S(=O)(=O)c1ccc(F)cc1	.	.	.	78.0*	.	.
OCCNc1nc2ccccc2nc1NCCO	-9.4	-6.3	-5.4	9.9	5.3	10.7
COc1ccccc1C#Cc1ccc([C@H]2[C@H](C#N)N(C(=O)C3CCC3)[C@H]2CO)cc1	.	.	.	106.3*	.	.
CCOC(=O)N1CCC(N2C(=O)c3ccccc3C2Nc2cc(OC)c(OC)c(OC)c2)CC1 (centres undefined)	5.9	4.7	8.4	.	7.2	10.0
O=C(C[C@@H]1C=C[C@@H](NC(=O)C2CC2)[C@@H](CO)O1)NCC1CC1	.	.	.	-5.0	.	.
